Most compounds without a hit are left out; they make up all but 14% or so of the library.
Sm TGR inh: inhibitors of Schistosoma mansoni thioredoxin glutathione reductase; Q962Y6; purified TGR, DTNB reduction, TNB absorbance 405 nm; Potency, µM (highest dose often 114 µM), for inactives: at the highest dose activity change, negative = inhibition, most hits filed as inhibitors; actives 3% (n = 360,000); AID 485364; also: potency is read from the fitted curve at half-maximal effect; nearly all actives have a fitted effect of over 60% in size
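Kinetic colorimetric format: TGR-catalysed, NADPH-driven DTNB reduction monitored via TNB absorbance. Enzyme dispensed at 20 nM; compound exposure 15 min at room temperature before reaction start.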
HCMV inh: human cytomegalovirus inhibition; HFF cells, HCMV-luciferase reporter, 72 h; hits give low values; activity change, negative = inhibition, % at 57.5 µM; actives 4.5% (n = 410,000); in the data active = activity change below about -60%; inconclusive = no clear call, values can overlap the other calls; inactive = above about -39%
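Two compound doses tested in HFFs infected with HCMV-luciferase, MOI 1 PFU/cell, 72 h at 37C. Lysate luminescence read with OneGlo; data normalized against buffer-only and 10uM Salinomycin inhibitor controls.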
Pf growth 48h: inhibits P. falciparum growth in the first generation, 48 h; actives 5.9% (n = 310,000); Potency, µM (titrated, usually from 28.7 µM), for the others: at the highest dose activity change, negative = inhibition, most hits filed as inhibitors; P. falciparum luciferase growth in erythrocytes, 48 h; also: potency is read from the fitted curve at half-maximal effect
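Compounds are pin-transferred into medium, infected erythrocytes (2% hematocrit, 0.1% parasitemia final) are added, and plates sit one parasite generation at 37 C in 5% CO2. Detection reagent is then added and luminescence measured.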
FBPA Giardia inh: inhibitors of Giardia lamblia fructose-1,6-bisphosphate aldolase; A8B2U2; purified Giardia FBPA; Potency, µM (doses to about 59.6 µM), for inactives: at the top dose activity, negative = inhibition, usual class: inhibitors; actives 0.71% (n = 290,000); AID 2451; also: potency is read from the fitted curve at half-maximal effect; nearly all actives have a fitted effect of over 55% in size
Target sequence (A8B2U2 whole entry, looked up): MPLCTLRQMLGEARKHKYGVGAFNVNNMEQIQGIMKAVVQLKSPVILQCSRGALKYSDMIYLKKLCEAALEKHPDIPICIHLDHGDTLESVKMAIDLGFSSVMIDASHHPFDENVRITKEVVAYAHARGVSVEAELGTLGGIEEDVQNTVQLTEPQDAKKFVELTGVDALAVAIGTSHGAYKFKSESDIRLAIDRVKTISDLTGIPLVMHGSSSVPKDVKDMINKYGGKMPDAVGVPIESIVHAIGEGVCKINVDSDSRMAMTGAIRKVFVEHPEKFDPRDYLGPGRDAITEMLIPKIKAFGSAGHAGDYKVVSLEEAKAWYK
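Giardia FBPA (40 nM reagent) was preincubated 10 min at RT with compound (up to 57.5 uM final), then substrate plus GAPDH/TPI/NAD/arsenate coupling system with diaphorase/resazurin was added; resorufin fluorescence (525/598 nm) was read after 20 min.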
Pf growth 96h: P. falciparum growth inhibition at 96 hours | actives 6.9% (n = 320,000) | P. falciparum luciferase reporter growth, 96 h | AID 504834 | Potency, µM (titrated, usually from 28.7 µM), without a hit: at the top dose activity change, negative = inhibition, usual class: inhibitors; also: potency is read from the fitted curve at half-maximal effect
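Two-generation exposure (96 h) targets delayed-death phenotype. Reporter parasites carrying integrated firefly luciferase, in red cells at 2% hematocrit and 0.05% parasitemia final, kept at 37 C, 5% CO2; luminescence loss indicates inhibition.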
Active calls of the source: *; i = inactive; ? = inconclusive; nt = no result shown. Unless noted, calls follow the shape of the dose curve; as a rule, active = well fitted curve in the direction sought with a large enough effect; inconclusive = small, poorly fitted or top-dose-only effect, or another doubt; inactive = no such curve, though single readings can be large; an effect the other way counts as inactive or inconclusive. % is scaled to controls: 0 for no effect and ±100 for the full control effect.

SMILES	Sm TGR inh	HCMV inh	Pf growth 48h	FBPA Giardia inh	Pf growth 96h
C[C@H]1CN([C@@H](C)CO)C(=O)c2cc(-c3cccc(F)c3)cnc2O[C@H]1CN(C)C(=O)c1cnccn1	nt	-4	nt	nt	nt
O=c1c(-c2ccc(Br)cc2)coc2c(CN3CCCCC3)c(O)ccc12	-1%	-38	1.7µM*	5%	2.3µM*
COC(=O)CCCn1cc(CN2CC(N3CCN(CCN(C)C)CC3)CS2(=O)=O)nn1 (stereo not drawn)	nt	-32	nt	nt	nt
Nc1nc(-c2ccccn2)nc(N)c1Cc1c(F)cccc1Cl	18%	-96*	12µM*	9%	?
O=C1[C@H]2[C@@H](c3ccc(F)cc3)N3C(=O)N(c4ccccc4)C(=O)[C@@]3(Cc3ccccc3)[C@H]2C(=O)N1C1CCCCC1	-4%	-9	?	nt	?
CCCOC(=O)c1ccc(NC(=O)Cn2nnc3sc4c(c3c2=O)CCC(C(C)(C)C)C4)cc1 (stereo not drawn)	10%	-16	nt	nt	nt
Cc1ccc(NC(=O)C2CCN(S(=O)(=O)c3ccc4c(c3)NC(=O)C(C)S4)CC2)cc1Cl (stereo not drawn)	-9%	-99*	13µM*	nt	?
COc1ccc(S(=O)(=O)n2nc(-n3c(C)ccc3C)c3c(F)cccc32)cc1OC	-4%	-32	5.9µM*	-14%	?
COc1ccc(OC)c(NC(=O)C(=O)NNC(=O)COc2ccc(Br)cc2C)c1	0%	0	29%	9%	79%
CCOc1ccc2oc(C(=O)N(Cc3nnc(-c4ccccc4Cl)o3)C3CC3)c(C)c2c1	-1%	-6	12µM*	nt	8.3µM*
CN(c1ccc(F)cc1)S(=O)(=O)c1ccc(Cl)c(C(=O)NC2(C)CCS(=O)(=O)C2)c1 (stereo not drawn)	-12%	-11	-9%	nt	?
COc1ccc(CNCc2c(O)c(Cl)cc3c(C)c(C)c(=O)oc23)c(OC)c1	-3%	-70*	?	?	?
COc1cc(CN(C(=O)c2ccco2)C2CCS(=O)(=O)C2)cc(OC)c1OC (stereo not drawn)	0%	-5	6%	-15%	87%
O=C(C[n+]1ccccc1)N/N=C/c1ccc(F)cc1	18%	-31	?	0%	?
CCCCn1c(SCc2nc3ccccc3s2)nc2ccccc2c1=O	-3%	-17	2%	1%	0%
CCCN1CCN(S(=O)(=O)c2c(C)[nH]c(C)c2C(=O)N2CCCCC2)CC1	5%	?	-6%	1%	-16%
CC(C)NS(=O)(=O)c1ccc(CCC(=O)Nc2cc(Cl)ccc2Oc2ccccc2)cc1	-17%	nt	nt	-8%	?
CCCC[C@@H]1C[C@H]1C(NC(=O)c1ccco1)c1ccccc1C(F)(F)F (stereo partly drawn)	nt	nt	nt	-8%	nt
CCN1C(=NCc2cc(OC)c(OC)c(OC)c2)N[C@@H](c2cccc(F)c2)C(C(=O)OC)=C1C	-20%	nt	5.2µM*	4%	10µM*
Cc1c([N+](=O)[O-])cc(C(=O)N2CCOCC2)cc1[N+](=O)[O-]	-14%	0	?	1%	?
COc1cccc(CNC(=O)Cn2c(=O)c3cccn3c3ccccc32)c1	-1%	-66*	-16%	nt	-2%
COC(=O)C1=C(C)N(Cc2ccccc2)C(=NCCCCO)N[C@H]1CCc1ccccc1	-13%	-6	?	1%	3.7µM*
Cc1ccc(-c2cc3c(N=O)c4ccccc4c-3n[nH]2)cc1	-7%	-94*	138%	0%	i
CCN(CC)c1cc2c(cc1F)c(=O)c(S(=O)(=O)c1ccccc1)cn2C	8%	?	nt	nt	nt
CCC(C)NC(=O)c1ccccc1NC(=O)/C(=C/c1ccc(OC)cc1)c1ccccc1 (stereo not drawn)	-3%	12	?	-4%	12µM*
SMILES	Sm TGR inh	HCMV inh	Pf growth 48h	FBPA Giardia inh	Pf growth 96h
O=C(NC(=S)NNS(=O)(=O)c1ccccc1)c1cccnc1	8.9µM*	-5	26%	0%	-4%
CCCOc1ccccc1OCC(=O)Nc1cc(Cl)ccc1-n1cncn1	2%	-16	12µM*	nt	9.3µM*
Cc1onc(-c2ccccc2Cl)c1C(=O)N(C)C1CCCCC1	-4%	-66*	nt	-2%	?
CC(C)C[C@H]1CN([C@@H](CC(C)C)CN2CCC[C@@H]2CN2C(=S)NC[C@@H]2Cc2ccc(O)cc2)C(=S)N1CC1CCCCC1	nt	-22	nt	nt	nt
COC(=O)[C@H](COC(C)(C)C)NC(=O)O[C@@H]1C(=O)c2cc(Br)ccc2O[C@H]1c1ccc2c(c1)OCO2	nt	nt	nt	-4%	nt
CN(CCNC(=O)c1cc2c(=O)n(C)c3ccccc3c2n1C)Cc1ccccc1	28µM*	44	nt	-4%	-14%

Bioassay records (PubChem)
